FLuc counter = qHTS profiling assay for firefly luciferase inhibitor/activator using purifed enzyme and Km concentrations of substrates (counterscreen for miR-21 project). purified FLuc, Km substrates, luminescence inhibition. Luciferin 4-monooxygenase (Photinus pyralis), P08659. AID 588342, 2011. actives 6.9% (n = 360,000). Potency, µM (top dose mostly 57.5 µM), for inactives: at the top dose activity change, negative = inhibition, most hits filed as inhibitors;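 also: plate controls were vehicle for no effect and reference inhibitor for full effect; nearly all actives have a fitted effect of over 55% in size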
Target sequence (P08659 whole entry, looked up): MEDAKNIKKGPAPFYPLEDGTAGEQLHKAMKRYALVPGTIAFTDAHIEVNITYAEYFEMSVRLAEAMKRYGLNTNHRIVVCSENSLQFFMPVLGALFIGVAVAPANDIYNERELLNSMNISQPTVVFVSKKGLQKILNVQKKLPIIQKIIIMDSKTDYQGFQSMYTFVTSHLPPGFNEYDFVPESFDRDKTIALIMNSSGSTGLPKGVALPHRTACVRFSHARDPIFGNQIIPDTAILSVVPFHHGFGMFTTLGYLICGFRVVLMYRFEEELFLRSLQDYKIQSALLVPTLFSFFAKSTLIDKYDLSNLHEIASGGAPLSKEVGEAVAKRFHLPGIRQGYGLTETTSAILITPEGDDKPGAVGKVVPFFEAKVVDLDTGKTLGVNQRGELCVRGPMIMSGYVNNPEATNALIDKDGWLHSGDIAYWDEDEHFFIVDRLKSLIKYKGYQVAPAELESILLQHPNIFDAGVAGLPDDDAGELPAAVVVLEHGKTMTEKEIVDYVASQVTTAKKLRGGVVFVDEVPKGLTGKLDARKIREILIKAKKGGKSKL
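Purified P. pyralis luciferase, 10 nM final, with Km-level 10 uM D-luciferin and 10 uM ATP in 50 mM Tris acetate pH 7.5, 10 mM Mg acetate, 0.01% Tween-20, 0.05% BSA; 6-point qHTS titration about 60 µM downward; luminescence read.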
SMN2 splice enh = qHTS Assay for Enhancers of SMN2 Splice Variant Expression; AID 1458, 2008; actives 2.8% (n = 210,000); Potency, µM (titrated, usually from 46.1 µM), for the others: at the top dose activity change, positive = activation, hits mostly activators; HEK293 SMN2-luciferase splicing reporter, luminescence, 30-36 h; also: % of control where 0% means no effect; nearly all actives have a fitted effect of over 55% in size
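qHTS luciferase splicing reporter: luminescence rises when SMN2 exon 7 is included in transfected HEK293 cells. Compound exposure lasted 30-36 h at 37C, with 4.5 mM final sodium butyrate as control, followed by a ONE-Glo read.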
Rab9 promoter act = qHTS Assay for Rab9 Promoter Activators | Huh7 Rab9 promoter-luciferase reporter, luminescence, 24 h | Potency, µM (highest dose often 9.22 µM), for the others: top-dose activation, negative = inhibition, most hits filed as activators | actives 2.8% (n = 320,000) | AID 485297, 2010; also: % of control where 0% means no effect; nearly all actives have a fitted effect of over 60% in size
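Huh7 reporter line, Rab9 promoter upstream of luciferase. Compound exposure 24 h at 37 °C in reduced-serum medium with 10% FBS. Read-out: luminescence.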
ELG1 repair inh = qHTS screen for small molecules that inhibit ELG1-dependent DNA repair in human embryonic kidney (HEK293T) cells expressing luciferase-tagged ELG1 | actives 2.3% (n = 330,000) | Potency, µM (top dose mostly 46.1 µM), inactives show at the highest dose activity change, negative = inhibition, most hits filed as inhibitors | HEK293T ELG1-luciferase reporter, luminescence, 16 h; DNA damage induced by 5-fluorouridine | AID 504467, 2011; also: % is scaled to controls: 0 for no effect and ±100 for the full control effect; nearly all actives have a fitted effect of over 55% in size
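Quantitative HTS, concentration-response format. 2,000 cells/well co-treated with 5-fluorouridine and compound, 16 hr in 5% CO2 at 37 °C; ONE-Glo luminescence read after 30 min.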
ELG1 genotoxic = qHTS screen for small molecules that induce genotoxicity in human embryonic kidney (HEK293T) cells expressing luciferase-tagged ELG1 | HEK293T ELG1-luciferase reporter, luminescence, 16 h | Potency, µM (top dose mostly 46 µM), inactives show at the highest dose activity change, positive = activation, actives largely listed as activators | actives 1.3% (n = 330,000) | AID 504466, 2011; also: % of control where 0% means no effect; nearly all actives have a fitted effect of over 60% in size
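Genotoxic stress is detected as increased luminescence from luciferase-tagged ELG1 in HEK293T cells, measured with ONE-Glo after a 16 hr treatment at 37 °C.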
NPC1 promoter act = qHTS Assay for NPC1 Promoter Activators; Huh7 NPC1 promoter luciferase reporter, 24 h; Potency, µM (series often up to 9.22 µM), inactives show top-dose activation, hits mostly activators; actives 2.4% (n = 320,000); also: % of control where 0% means no effect; nearly all actives have a fitted effect of over 60% in size
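NPC1 promoter–luciferase Huh7 cells; 24 h compound; luminescence.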
The depositor's hits bear a star; ? = inconclusive; . = not tested or not shown; [ ] = remark or other dose. Rows were chosen to be rich in hits. Some 9.4% of all compounds tested hit in one or more screens of this group. Calls follow the shape of the dose curve; as a rule, active = well fitted curve in the direction sought with a large enough effect; inconclusive = small, poorly fitted or top-dose-only effect, or another doubt; inactive = no such curve, though single readings can be large; an effect the other way counts as inactive or inconclusive. Potency is read from the fitted curve at half-maximal effect.

SMILES | FLuc counter | SMN2 splice enh | Rab9 promoter act | ELG1 repair inh | ELG1 genotoxic | NPC1 promoter act
Clc1ccc(-c2csc(N/N=C\c3cccnc3)n2)cc1 | ? | -24% | 4% | 0% | 0% | 8%
O=C(c1cc(-c2ccccc2)nc2ccccc12)N1CCN(c2ccccc2O)CC1 | 11µM* | . | 24% | 13µM* | -22% | 11%
CC1CCCN(C(=O)c2cc3c(=O)n(C)c4ccccc4c3s2)C1 (stereo not given) | 0% | 21% | . | . | . | .
COc1ccc(OCC(=O)Nc2ccc3c(c2)OCO3)cc1 | ? | . | 14% | 0% | 22% | 11%
O=C(CN1CCCc2ccccc21)N/N=C/c1ccccc1 | -15% | -3% | 0% | ? | 2% | -6%
O=[N+]([O-])c1ccc2nc(C(O)C(O)c3nc4ccc([N+](=O)[O-])cc4[nH]3)[nH]c2c1 (stereo not given) | -9% | . | -3% | 1% | 0% | 2%
Cc1ccnc(NC(=O)CC(NC(=O)c2ccccc2Cl)c2ccccc2)c1 (stereo not given) | 11µM* | . | -2% | ? | 21µM* | 0%
O=C(CSc1ncnc2ccccc12)Nc1cc(S(=O)(=O)N2CCCCC2)ccc1Cl | ? | -34% | -2% | 21µM* | -13% | -1%
Cc1c(CC(=O)O)c(=O)oc2cc(OCc3ccc(Br)cc3)ccc12 | 11µM* | . | 15% | 7% | 13% | 3%
Cn1c(C(=O)Nc2cccc(Cl)c2)cc2c(=O)n(C)c3ccccc3c21 | 0% | -3% | . | . | . | .
Clc1ccc(-c2ccc(C=Nc3ccc(N4CCOCC4)cc3)o2)cc1 | 4.8µM* | -33% | 1% | 5% | 0% | 2%
CN(C)/C=C/c1c([N+](=O)[O-])c2ccc(O)cc2n1-c1ccccc1 | -10% | . | -5% | 7.3µM* | -8% | 1%
CC1Cc2cc(S(=O)(=O)CCC(=O)NCc3ccccc3Cl)ccc2N1C(=O)C1CC1 (stereo not given) | -1% | . | . | . | . | .
O=C1COc2ccc(-c3csc(NCCc4ccccc4)n3)cc2N1 | 27µM* | -51% | 0% | ? | -7% | -1%
Cc1c(CC(=O)NCCCC(=O)O)c(=O)oc2cc3occ(-c4ccccc4)c3cc12 | 19µM* | . | 7% | 19% | 4% | 0%
Cc1ccc(N2C(=O)c3ccccc3C2Nc2ccccc2F)nc1 (stereo not given) | 0% | -5% | 20% | -28% | 2% | -5%
Cc1ccc(/C=C2\Sc3ccccc3C2=O)s1 | 0.43µM* | ? | ? | ? | ? | ?
O=C(NCCc1csc(-c2cccnc2)n1)c1cccc(Cl)c1 | ? | . | -4% | ? | -5% | -3%
COc1cc(NC(=O)c2cc3nc(-c4ccc(C)cc4)cc(C(F)(F)F)n3n2)cc(OC)c1OC | 0% | 7% | . | . | . | .
O=C(Oc1ccc2c(c1)O/C(=C\c1ccncc1)C2=O)c1ccccc1 | -12% | 13% | 1% | ? | 5% | -8%
COc1cccc(/C=C2\Oc3cc(OC(=O)N4CCOCC4)ccc3C2=O)c1 | 6µM* | . | 22% | 0% | 5% | 20%
O=C(Nc1cccc([N+](=O)[O-])c1)c1ccncc1 | 1% | -10% | -1% | -10% | 5% | -4%
Nc1c(C(=O)Nc2ccccc2)nnn1Cc1ccc(F)cc1Cl | -1% | 8% | . | . | . | .
Cc1c(O)ccc(C(=O)COc2ccccc2F)c1O | 21µM* | -17% | 5% | ? | ? | 15%
Cc1cccc(C)c1NC(=O)CNC(=O)C(NC(=O)c1ccc(C(C)(C)C)cc1)C(C)C (stereo not given) | -1% | . | 1% | 5.2µM* | 0% | 1%
SMILES | FLuc counter | SMN2 splice enh | Rab9 promoter act | ELG1 repair inh | ELG1 genotoxic | NPC1 promoter act
COc1ccc(CCNC(=O)c2ccc(CN3CCC(Cc4ccccc4)CC3)cc2)cc1OC | 4% | -40% | -9% | -16% | 5% | 1%
COc1ccc(-n2nc(C(=O)NCC(=O)NC3CCCCCC3)c3ccccc3c2=O)c(OC)c1 | ? | . | -8% | 1% | 7% | -6%
CSc1nc2ccc(NC(=O)C3=NNC(=O)CC3)cc2s1 | ? | 19% | 22% | ? | 10% | 19%
Cn1cnc(S(=O)(=O)N2CCCC(C(=O)NCc3ccc(F)cc3)C2)c1 (stereo not given) | 0% | . | . | . | . | .
Cc1nc(N2CCN(S(=O)(=O)c3ccccc3C#N)CC2)c2c(-c3cccs3)csc2n1 | 2% | -63% | 0% | 18µM* | -14% | -8%
COC(=O)Cc1cc(=O)[nH]c(Nc2nc3ccccc3o2)n1 | 17µM* | 24% | -4% | 0% | 8% | 5%
Cc1ccc(NC(=O)COC(=O)C2CC2(Cl)Cl)cc1C (stereo not given) | 8.5µM* | -8% | -1% | 12% | 3% | 1%
CCC(C)NS(=O)(=O)c1ccc(S(=O)(=O)N(CC(=O)Nc2ccccc2)Cc2ccco2)cc1 (stereo not given) | -4% | -11% | 2% | 18µM* | -7% | 2%
Cc1c(CC(=O)N2CCN(C(=O)C3COc4ccccc4O3)CC2)c(=O)oc2cc(O)c(Cl)cc12 (stereo not given) | -6% | . | -5% | ? | -3% | 3%
C[N@+]1(CCC(=O)c2ccccc2)CC[C@H]2CC[C@H](C2)C1 | . | -7%[9.22 µM] | . | . | . | .
Nc1ccccc1SCC(=O)N1CCc2ccccc21 | 17µM* | 68% | ? | ? | ? | ?
CC1CCCCN1C(=O)c1cccc(NC2=C(Cl)C(=O)N(Cc3ccccc3)C2=O)c1 (stereo not given) | -12% | . | 0% | 10µM* | -1% | 9%
O=C(Cn1c(=O)oc2ccccc21)Nc1ccc2c(c1)OCCO2 | -10% | 16% | -5% | 15% | 0% | -3%
Cc1onc(-c2ccccc2)c1C(=O)c1c[nH]c(C(=O)NCc2ccccn2)c1 | 6% | -54% | -2% | 16µM* | -14% | 1%
CCc1ccccc1NC(=O)COc1ccc2c(c1)OCO2 | -19% | 1% | 21% | -2% | 6% | 0%
N#Cc1c(-n2cccc2/C=N/O)sc2c1CCCC2 | 6% | -22% | -9% | -1% | -2% | 0%
Cc1ccc(OCC(=O)NCC2(N3CCOCC3)CCCCC2)cc1C | -8% | . | . | . | . | .
O=C(CCc1nnc(CCCCc2ccccc2)o1)NCCN1CCOC1=O | 17µM* | . | 0% | -2% | 15% | 2%
N[C@@H](CSCc1ccccc1)C(=O)O | . | -19%[9.22 µM] | . | . | . | .
CCOC(=O)Cc1ccc(NC(=O)n2ncc3c(C)cccc32)cc1 | 5.4µM* | 3% | . | . | . | .
CCOC(=O)c1ccccc1NC(=O)c1cnc(N2CCOCC2)c2ccccc12 | 0% | . | . | . | . | .
COc1ccc(Nc2nc3ccccc3nc2NS(=O)(=O)c2ccc(NC(C)=O)cc2)cc1 | 15µM* | . | -3% | ? | 10% | 3%
Cc1ccc(N2C(=O)C(CC(=O)Nc3ccc(F)cc3)N(CCC3=CCCCC3)C2=O)cc1 (stereo not given) | -8% | 12% | . | . | . | .
Cc1ccc2sc(NC(=O)CSc3nc(C)cc(C)c3C#N)nc2c1 | 3.8µM* | 2.5µM* | 28% | ? | ? | ?
COc1ccccc1CNC(=O)C1CCN(S(=O)(=O)c2ccc3[nH]c(=O)ccc3c2)CC1 | -2% | . | . | . | . | .
CCCOc1ccc(OC(=O)c2ccc(-c3ccc(CCC)cn3)cc2)cc1 | 0% | -54% | . | . | . | .
